Assay results from PubChem BioAssay AID2315 (National Center for Advancing Translational Sciences (NCATS), 2010).
Hit rate of the full screen: of about 290,000 compounds, about 27,000 (9.3%) were called active. Many of the other results were omitted from the sample, so actives are more common in it than they were. Unmarked numbers belong to inactive results. No stated cut-off is given here; in the data, active means inhibition mostly above about 28% (no sharp cut-off); inactive means mostly below about 43%. Where a SMILES comes first, the peptide text is derived from it. [ ]: non-standard residue; d: D form. The star is where a group is joined. PhAc = O=C(Cc1ccccc1)*

Assay: A qHTS for Small Molecule Inhibitors of Shiga Toxin; further: 0% is about no effect
Conditions: Vero cells, Shiga toxin protein synthesis inhibition reporter; at 38.7 µM, active compounds read high

| Compound | inhibition |
| --- | --- |
| CCCc1nc(SCC(=O)N2CCCC2)c2c(=O)n(C)c(=O)n(C)c2n1 | -3.54% |
| O=C(c1ccc(Oc2ccc(Cl)cc2)c([N+](=O)[O-])c1)N1CCCC1 | -5.51% |
| CCOC(=O)c1c(-c2ccccc2)oc2cc(Br)c(O)c(C=O)c12 | 3% |
| COc1cccc2cc(C(=O)NCc3ccc(C)cc3)c(=N)oc12 | 15.9% |
| Cc1ccc2c(=O)cc(C(=O)NCCc3ccc(S(N)(=O)=O)cc3)oc2c1C | 3.06% |
| Cc1nn(C)c(C(=O)NNC(=S)NC2CCCCC2)c1Cl | 14.6% |
| Cc1noc(C)c1CCC(=O)N1CCCC(CO)(Cc2ccccc2)C1 (stereo unspecified) | 98.7% (active) |
| CC(C)C(=O)Nc1cccc(NC(=O)c2ccc([N+](=O)[O-])cc2Cl)c1 | 16.6% |
| Cc1ccc(C)c(S(=O)(=O)N2CCN(C(=O)Nc3ccccc3)CC2)c1 | 17.4% |
| N=C1C(c2nc3ccccc3[nH]2)=C(O)CN1NC(=O)c1c[nH]c2ccccc12 | -8.44% |
| COc1ccccc1C(C)NC(=O)Cc1ccsc1 (stereo unspecified) | -7.47% |
| COc1ccc2c(c1OC)C(=O)OC2c1c(O)nc(SC)n(-c2ccccc2)c1=O (stereo unspecified) | -8.28% |
| NC(=O)c1ccc(NC(=O)COC(=O)c2c3c(nc4ccccc24)/C(=C\c2ccc4c(c2)OCO4)CCC3)cc1 | 59.8% (active) |
| O=C(Nc1cccc(Cl)c1)OCc1ccccn1 | 98% (active) |
| O=C(C1=C(O)C(=O)N(CCOCCO)C1c1ccccn1)c1cccs1 (stereo unspecified) | 29.3% (active) |
| C=CCN1CN(S(=O)(=O)c2ccc(OC)cc2)c2nc3ccccc3nc21 | 8.86% |
| Cc1cnc(C(=O)OCc2c(C)cc(C(C)(C)C)cc2C)cn1 | -2.67% |
| Cc1ccccc1/C=C\c1nc(O)c([N+](=O)[O-])c(=O)[nH]1 | -14.2% |
| CCOC(=O)c1cc2n(c1N)-c1ccccc1C2=O | 72.9% (active) |
| CCN(CC)c1ccc(/C=N/NC(=O)CNC(=O)c2cccs2)cc1 | 42.1% (active) |
| COc1ccccc1-n1c(SCC(=O)Nc2cccc(C(=O)O)c2)nnc1-c1ccccc1O | 6.46% |
| CC1CCN(C(=O)c2ccc3c(=O)n4c(nc3c2)CCCCC4)CC1 | 19.9% |
| Cc1ccc(/C=N/NC(=O)CN2CCN(Cc3ccccc3)CC2)s1 | 14.8% |
| COc1ccc(/C=C/C(=O)NC(=S)N2CCCC(C(N)=O)C2)cc1 (stereo unspecified) | 12.4% |

| Compound | inhibition |
| --- | --- |
| CCOC(=O)c1sc2nc(SC)nc(-c3ccccc3)c2c1N | -14% |
| c1ccc(-n2ncc3c(N4CCCC4)ncnc32)cc1 | 27.5% |
| N[C@@H](Cc1ccccc1)C(=O)N1CCC(C(=O)NCC(=O)Nc2ccc(F)cc2)CC1 | 9.91% |
| COc1cc(OC)cc(C(=O)OCC(=O)Nc2sccc2C(N)=O)c1 | -3.26% |
| O=C(O)c1ccc(N/N=C/c2cn(-c3ccccc3)nc2-c2cccs2)cc1 | 46.3% |
| Cc1ccc2nc3c(cc(C(=O)NCCc4ccccc4)c(=N)n3CC3CCCO3)c(=O)n2c1 (stereo unspecified) | -3.67% |
| O=C(NC(Cc1ccc(O)cc1)C(=O)O)/C(=C/c1ccccc1)NC(=O)c1ccccc1 (stereo unspecified) | 8.2% |
| O=C(NCCCN1CCOCC1)c1ccc2c(c1)N(Cc1cccc(F)c1)C(=O)c1ccccc1S2 | -12.3% |
| Cc1ccccc1-n1c(C)cc(/C=C2\NC(=O)NC2=O)c1C | 55.3% (active) |
| CC1CN(S(=O)(=O)c2cccc(C(F)(F)F)c2)CN1C(=O)N1CCOCC1 (stereo unspecified) | 29.9% |
| CS(=O)(=O)N1CCCC(C(=O)Nc2ccccc2C(F)(F)F)C1 (stereo unspecified) | -10% |
| COc1cccc(NC(=O)C(=O)c2cn(CC(=O)N3CCOCC3)c3ccccc23)c1 | 92.3% (active) |
| CC(=O)N1c2ccc(S(=O)(=O)N3CCCC(C(=O)NCc4ccc(Cl)cc4)C3)cc2CC1C (stereo unspecified) | 8.69% |
| CS(=O)(=O)N(CC(=O)N1CCN(c2cccc(Cl)c2)CC1)c1ccccc1 | -4.1% |
| CCCn1c(CCNc2nc(-c3ccc(OC)cc3)cs2)nc2ccccc21 | 20.9% |
| Cc1ccc(-n2nc3c(c2NC(=O)c2ccc4c(c2)OCO4)CSC3)c(C)c1 | 1.3% |
| COc1cccc(C2CC(c3cccs3)=NN2C(=O)CSC2=NCCS2)c1OC (stereo unspecified) | -5.1% |
| Cc1noc(C)c1COc1ccc2ccc(=O)oc2c1 | -4.36% |
| O=C(NC1CCCC1)C(c1c(F)cccc1Cl)N(C(=O)c1csnn1)C1CC1 (stereo unspecified) | -2.62% |
| Cn1c(NC(=O)c2ccccc2)nc2ccccc21 | 43.5% (active) |
| Cc1ccc(S(=O)(=O)Cc2cc(-c3ccc(Cl)cc3)no2)cc1 | 8.79% |
| O=C(O)c1ccccc1C(=O)NC1=NN(c2ccccc2)CC1 | 3.05% |
| O=C(NCCC1=CCCCC1)c1ccc(Cl)c([N+](=O)[O-])c1 | 78.7% (active) |
| Nc1nonc1C(=O)NCCc1ccccc1 | 66.7% (active) |

| Compound | inhibition |
| --- | --- |
| CC(=O)OCCN(CCCn1c(-c2ccncc2)nc2ccccc21)c1nc(-c2ccc(C)cc2)cs1 | -1.86% |
| O=C1CCN(CCc2ccccc2)CCN1CCOc1ccccc1 | 7.81% |
| Oc1ccccc1CN1CCN(C(c2ccccc2)c2ccccc2)CC1 | -6.21% |
| Cc1ccc(N(CC(=O)NC2CCCCC2)C(=O)CCCC(=O)Nc2ccccn2)c(C)c1 | -5.94% |
| O=C(O)Cn1c(Cc2ccccc2)nc2ccccc21 | -5.35% |
| CC(CNC(=O)c1ccc(Br)o1)NC(=O)c1ccc(Br)o1 (stereo unspecified) | 10.2% |
| O=C(CCn1nnnc1CN1CCOCC1)N1CCC(c2ccccc2Cl)C1 (stereo unspecified) | 11% |
| CCOC(=O)C1(CCOc2ccccc2)CCN(Cc2cc(OC)c(O)cc2Cl)CC1 | 21.9% |
| CN(C)c1nc(-c2cccnc2)nc(-c2ccc(Cl)cc2)c1C#N | -6.6% |
| COc1ccc(/C=C(\C#N)c2c[nH]c3ccccc23)cc1 | 68% (active) |
| Brc1ccccc1/C=N/Nc1nc2ccccc2o1 | 68.5% (active) |
| Cc1cc(-c2ccc(C)c(S(=O)(=O)NCCCN(Cc3ccccc3)C(C)C)c2)on1 | -6.03% |
| CCOC(=O)C(Cc1ccc(N)cc1)N1C(=O)c2ccccc2C1=O (stereo unspecified) | 7.65% |
| COCCCNc1nc2ccccc2nc1NS(=O)(=O)c1ccc(F)cc1 | 2.37% |
| Cc1nc(Nc2ccc3c(c2)OCCO3)c2nnn(Cc3ccccc3Cl)c2n1 | 153% (active) |
| Cc1cc(=O)[nH]c(N/N=C/c2ccc3c(c2)OCCO3)n1 | 44.5% (active) |
| CN(C)c1ccc(-n2cccc2/C=N/n2cnnc2)cc1 | 61% (active) |
| CCOC(=O)N1CCN(C(=O)c2ccc3c(c2)N(Cc2ccc(C)cc2)CCS3)CC1 | -7.18% |
| CC(CC(=O)Nc1ccc(F)cc1F)S(=O)(=O)c1ccc2c(c1)NC(=O)CO2 (stereo unspecified) | -3.11% |
| COc1cc(SC)ccc1C(=O)Nc1nc(C)cs1 | -19.5% |
| COc1cccc(C(=O)N2CCC(n3nccc3NC(=O)C3CCOC3)CC2)c1 (stereo unspecified) | -9.25% |
| Cc1cc(C)n(CCC(=O)N2CCN(S(=O)(=O)c3ccc(C)c(C)c3)CC2)n1 | -6.68% |
| COc1ccc2[nH]c3nc(SCC(=O)NC4CC4)nnc3c2c1 | -7.63% |
| Cc1ccc(-n2c(Cc3cccs3)nnc2SCC(=O)OC(C)C)cc1 | 8.05% |

| Compound | inhibition |
| --- | --- |
| COc1cc(CC(=O)NCc2cccs2)cc(OC)c1OC | -11.7% |
| C=CCc1cc(C)ccc1OCCCn1ccnc1 | -4.77% |
| CCC(=O)NC(=Nc1nc2ccccc2s1)NC(=O)CC | 57.8% (active) |
| O=C(NCc1ccccc1)c1onc(CSc2nc3ccccc3[nH]2)c1C(=O)NCc1ccccc1 | -3.72% |
| COc1ccc(OC)c(C(O)c2nc3ccccc3n2C)c1 (stereo unspecified) | -12.2% |
| O=C1NC(c2cccc(Cl)c2)Nc2ccccc21 (stereo unspecified) | 18.4% |
| N=c1oc2ccccc2cc1C(=O)NCc1ccccc1 | 52.2% (active) |
| C=C1CCN(Cc2ccc(OC)cc2)S(=O)(=O)c2ccccc21 | -5.84% |
| COc1cc(OC)c(C(=O)NCc2ccc3c(c2)OCO3)cc1OC | -10.8% |
| NC(=O)c1sc2nc3c(c(-c4ccccc4)c2c1N)CCC3 | -11.8% |
| Cc1cc(-c2n[nH]c(=S)n2/N=C/C(Br)=C/c2ccccc2)n[nH]1 | 91.5% (active) |
| CSCCC(NS(=O)(=O)c1ccc(C)cc1)C(=O)NCCc1c[nH]c2ccccc12 (stereo unspecified) | -5.02% |
| CN(C(=O)CCn1c(=S)oc2ccccc21)C1CCCCC1 | -6.3% |
| O=C(CSc1nc2ccccc2[nH]1)N/N=C/C=C\c1ccccc1[N+](=O)[O-] | 30.8% |
| Cc1cccc(NC(=O)c2ccccc2NC(=O)C(C)(C)C)n1 | -16.5% |
| CC(C)C[C@@H](NC(=O)[C@H]1CCCN1C(=O)Cc1ccccc1)C(N)=O (PhAc-[dP]-[dL]-NH2) | 6.07% |
| N/C(=N\OC(=O)Cc1ccccc1[N+](=O)[O-])c1ccc(Br)cc1 | 49% |
| COc1cc(C(C(=O)NC2CCCC2)N(C(=O)c2ccco2)c2ccccc2C(C)=O)cc(OC)c1OC (stereo unspecified) | -3.47% |
| O=C(N/N=C\c1cccc(Br)c1)c1ccccc1-n1cccc1 | 14.5% |
| COc1ccc(O[C@H]2C=C[C@@H](c3ccccc3)O[C@@H]2CO/N=C/C[C@@H]2C=C[C@H](OC(C)=O)[C@@H](COC(C)=O)O2)cc1 | 16.1% |
| CN1CCN(CC(=O)Nc2cccc([N+](=O)[O-])c2)CC1 | -12.8% |
| O=C(N/N=C/c1ccccn1)c1cccc(NC(=O)c2ccc(Cl)cc2)c1 | 24.3% |
| Cc1ccccc1N1CC(C(=O)Nc2ccc3c(c2)OCO3)CC1=O (stereo unspecified) | 21.6% |
| COc1ccc(-c2ocnc2C(=O)Nc2ccc3c(c2)CCC3)cc1 | -10.8% |
